The results in this text go back to PubChem BioAssay (NCI).

SMILES strings stand for the structures. This is part of a sample that, as a whole, favours compounds with a hit. Of some 79,000 tested, about 15% had one in any assay. Values without a mark were called inactive. Calls of active or inactive are those of the source. Rule as the data show it: active = growth inhibition above about 70%; inactive = the rest.

A short description of the first assay: NCI Yeast Anticancer Drug Screen. Data for the sgs1 mgt1 strain (AID 161).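 Also: 0% = growth of cultures given vehicle only.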 The following applies: S. cerevisiae sgs1 mgt1 strain, at 50.0 µM, active compounds read high. The procedure, abridged:
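Yeast cells carrying a defined DNA-repair defect were exposed to test compounds. Growth inhibition was measured relative to vehicle-treated controls.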
Regarding `CC(C)CCOC(=S)S`, the growth inhibition was -22.6%.

In the case of `CCCCCCNC(=O)CCC(NC(=O)c1ccc(N(C)Cc2cnc3nc(N)nc(N)c3n2)cc1)C(=O)NCCCCCC` (stereo not given), the growth inhibition was 19.1%.

For `N#C/C(N)=C(\C#N)N=CNc1ccc(N)cc1`, the growth inhibition is -22.2%.

On to `ClC1CC2CCC1C2Br` (stereo not given) (tested in a mixture with another compound), for which the growth inhibition was -21.1%.

With `NC(CS)C(=O)NCCNCCNc1ccc(NCCNCCNC(=O)C(N)CS)c2c1C(=O)c1c(O)ccc(O)c1C2=O` (stereo not given), the growth inhibition is 2.1%.

On to `Nc1c(I)cc(C(=O)O)c(O)c1I`, for which the growth inhibition is -15.3%.

For `O=c1[nH]cnc2c1ncn2CCCc1ccccc1`, the growth inhibition is 2.8%.

As for `CC(=O)NNC(=S)/N=C/c1c(C)[nH]n(-c2ccccc2)c1=O`, the growth inhibition is -22.1%.

With `CCC(CO)c1ccccc1` (stereo not given), the growth inhibition was -3.1%.

Turning to `CN=NNc1ccccc1`, the growth inhibition was -6.45%.

Consider `CC(C)(CCCOc1ccccc1)/C(=N/O)c1ccccc1`, for which the growth inhibition is -14.9%.

`COC(=O)/C(C#N)=C/c1cccnc1`: the growth inhibition is 6%.

With `CN(Cc1nc2c(N)nc(N)nc2nc1N)c1ccc(C(=O)NC(CCC(=O)O)C(=O)O)cc1` (stereo not given), the growth inhibition is 22.3%.

In the case of `CCN(CC)C(=O)Nc1cccc(O)c1`, the growth inhibition was -2.6%.

For `O=C(NCCN1CCCC1)Nc1ccccc1`, the growth inhibition is -17.2%.

For `CC(O)CN1CCOCC1` (stereo not given), the growth inhibition was -0.1%.

Regarding `COc1ccc(NC(=O)CC(=O)N2N=C(N(c3ccccc3)c3ccccc3)CC2c2ccccc2)cc1` (stereo not given), the growth inhibition is 12.2%.

As for `CSc1cc(/C=C/c2ccccc2)ccc1[N+](=O)[O-]`, the growth inhibition was 4.95%.

`NCc1ccc(C(=O)O)cc1`: the growth inhibition was -28%.

As for `O=C1NC(c2ccccc2Cl)Nc2ccccc21` (stereo not given), the growth inhibition is 5.65%.

Consider `O=C1c2ccccc2Cc2ccccc21`, for which the growth inhibition is -1.7%.

Turning to `CN1CCC(c2ccccc2)(c2ccccc2)OC1`, the growth inhibition was 6.9%.

On to `O=[N+]([O-])c1cccc(C2=NOC3CCCC23)c1` (stereo not given), for which the growth inhibition was 15.2%.

Turning to `C[Si](C)(C)C#CCOC=C1CC1`, the growth inhibition was -27.2%.

On to `N/C=N/O`, for which the growth inhibition was 16.6%.

Regarding `O=[N+]([O-])c1ccc(OCCO)c([N+](=O)[O-])c1`, the growth inhibition was -22.4%.

For the molecule `CC(C)(C)C1CCC2c3c([nH]c4ccccc34)C3C(=O)N(c4ccc(Br)cc4)C(=O)C3C2C1` (stereo not given), the growth inhibition was 8.05%.

In the case of `CCOC(=O)C(CCC(C)(C)SCc1ccccc1)(NC(C)=O)C(=O)OCC`, the growth inhibition is 1.45%.

Take `CCC1CCN(CC)CC1`: the growth inhibition was 3.2%.

Consider `Cc1cc(C(=O)O)c(C(=O)O)c(=O)[nH]1`, for which the growth inhibition was 0.3%.

For `CC(=O)/C(=C\c1ccc([N+](=O)[O-])o1)C(=O)CCN(C)C`, the growth inhibition is 63%.

Take `C(=C1/NC(c2ccccc2)=Nc2ccccc21)/c1ccccc1`: the growth inhibition was 10.9%.

For the molecule `COc1ccc2ccccc2c1C1NC(=O)c2ccccc2N1` (stereo not given), the growth inhibition is 5.75%.

Regarding `NCCNCCCCCCNC(=O)c1cccc2cc3ccccc3nc12`, the growth inhibition is -30.1%.

Consider `c1ccc(-c2ccc3ncccc3c2)cc1`, for which the growth inhibition was 5.05%.

As for `CCOC(=O)Oc1ccc(C(CNC(C)C)OC(=O)OCC)cc1OC(=O)OCC` (stereo not given), the growth inhibition was 25.6%.

In the case of `S=C1Cc2c([nH]c3ccccc23)-c2ccccc2N1`, the growth inhibition is -8.85%.

For `Cc1nc(N)c(N2CCN(S(=O)(=O)N(Cc3ccccc3)Cc3ccccc3)CC2)c(=O)[nH]1`, the growth inhibition was 2.95%.

With `CC(Br)C1=CC(c2ccccc2)(c2ccccc2)c2ccccc21` (stereo not given), the growth inhibition is 97.9% (active).

Take `COC(=O)c1ccc(N(C)CCC(=O)COC(C)=O)cc1`: the growth inhibition is 12%.

A further assay is described as follows: NCI Yeast Anticancer Drug Screen. Data for the cln2 rad14 strain (AID 165).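 Also: 0% = growth equal to vehicle treated cultures.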 The following applies: S. cerevisiae cln2 rad14 strain, at 50.0 µM, active compounds read high. In short, it runs like this: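 Yeast strain cln2 rad14, bearing defects in cell cycle control and DNA repair, serves as the test system; values reflect growth inhibition compared with vehicle.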
With `CC(C)CCOC(=S)S`, the growth inhibition was -5.8%.

Consider `CCCCCCNC(=O)CCC(NC(=O)c1ccc(N(C)Cc2cnc3nc(N)nc(N)c3n2)cc1)C(=O)NCCCCCC` (stereo not given), for which the growth inhibition was 19.9%.

Regarding `N#C/C(N)=C(\C#N)N=CNc1ccc(N)cc1`, the growth inhibition is 23%.

Consider `ClC1CC2CCC1C2Br` (stereo not given) (tested in a mixture with another compound), for which the growth inhibition was -31.9%.

Consider `NC(CS)C(=O)NCCNCCNc1ccc(NCCNCCNC(=O)C(N)CS)c2c1C(=O)c1c(O)ccc(O)c1C2=O` (stereo not given), for which the growth inhibition was -0.85%.

As for `Nc1c(I)cc(C(=O)O)c(O)c1I`, the growth inhibition is 4.65%.

As for `O=c1[nH]cnc2c1ncn2CCCc1ccccc1`, the growth inhibition is -69.6%.

With `CC(=O)NNC(=S)/N=C/c1c(C)[nH]n(-c2ccccc2)c1=O`, the growth inhibition was 2.65%.

With `CCC(CO)c1ccccc1` (stereo not given), the growth inhibition was -25.4%.

For `CN=NNc1ccccc1`, the growth inhibition was -29.2%.

For the molecule `CC(C)(CCCOc1ccccc1)/C(=N/O)c1ccccc1`, the growth inhibition was 21.6%.

On to `COC(=O)/C(C#N)=C/c1cccnc1`, for which the growth inhibition was -61.1%.

Consider `CN(Cc1nc2c(N)nc(N)nc2nc1N)c1ccc(C(=O)NC(CCC(=O)O)C(=O)O)cc1` (stereo not given), for which the growth inhibition is -7.4%.

In the case of `CCN(CC)C(=O)Nc1cccc(O)c1`, the growth inhibition is -28.7%.

Take `O=C(NCCN1CCCC1)Nc1ccccc1`: the growth inhibition was -47.7%.

As for `CC(O)CN1CCOCC1` (stereo not given), the growth inhibition was 15.2%.

Regarding `COc1ccc(NC(=O)CC(=O)N2N=C(N(c3ccccc3)c3ccccc3)CC2c2ccccc2)cc1` (stereo not given), the growth inhibition was 26.3%.

With `CSc1cc(/C=C/c2ccccc2)ccc1[N+](=O)[O-]`, the growth inhibition was 15%.

As for `NCc1ccc(C(=O)O)cc1`, the growth inhibition is -68.7%.

In the case of `O=C1NC(c2ccccc2Cl)Nc2ccccc21` (stereo not given), the growth inhibition is -32.1%.

Regarding `O=C1c2ccccc2Cc2ccccc21`, the growth inhibition is -19.4%.

Take `CN1CCC(c2ccccc2)(c2ccccc2)OC1`: the growth inhibition is -8.45%.

With `O=[N+]([O-])c1cccc(C2=NOC3CCCC23)c1` (stereo not given), the growth inhibition was 13.8%.

Turning to `C[Si](C)(C)C#CCOC=C1CC1`, the growth inhibition is 9.15%.

On to `N/C=N/O`, for which the growth inhibition is 18.2%.

With `O=[N+]([O-])c1ccc(OCCO)c([N+](=O)[O-])c1`, the growth inhibition was -11.5%.

Turning to `CC(C)(C)C1CCC2c3c([nH]c4ccccc34)C3C(=O)N(c4ccc(Br)cc4)C(=O)C3C2C1` (stereo not given), the growth inhibition is -35.6%.

On to `CCOC(=O)C(CCC(C)(C)SCc1ccccc1)(NC(C)=O)C(=O)OCC`, for which the growth inhibition was 16.7%.

As to `CCC1CCN(CC)CC1`, the growth inhibition was 1.8%.

For `Cc1cc(C(=O)O)c(C(=O)O)c(=O)[nH]1`, the growth inhibition was 7.1%.

For the molecule `CC(=O)/C(=C\c1ccc([N+](=O)[O-])o1)C(=O)CCN(C)C`, the growth inhibition is 22.9%.

As to `C(=C1/NC(c2ccccc2)=Nc2ccccc21)/c1ccccc1`, the growth inhibition was 37.6%.

As to `COc1ccc2ccccc2c1C1NC(=O)c2ccccc2N1` (stereo not given), the growth inhibition is 8.9%.

With `NCCNCCCCCCNC(=O)c1cccc2cc3ccccc3nc12`, the growth inhibition is -7.55%.

Regarding `c1ccc(-c2ccc3ncccc3c2)cc1`, the growth inhibition was -34.4%.

`CCOC(=O)Oc1ccc(C(CNC(C)C)OC(=O)OCC)cc1OC(=O)OCC` (stereo not given): the growth inhibition is 9.65%.

For the molecule `S=C1Cc2c([nH]c3ccccc23)-c2ccccc2N1`, the growth inhibition is -3.9%.

Consider `Cc1nc(N)c(N2CCN(S(=O)(=O)N(Cc3ccccc3)Cc3ccccc3)CC2)c(=O)[nH]1`, for which the growth inhibition was -11.9%.

Regarding `CC(Br)C1=CC(c2ccccc2)(c2ccccc2)c2ccccc21` (stereo not given), the growth inhibition was 96.8% (active).

Turning to `COC(=O)c1ccc(N(C)CCC(=O)COC(C)=O)cc1`, the growth inhibition is -10.2%.
